Laboratory results reported in paper PMC9838217, “Structure of SALL4 zinc finger domain reveals link between AT-rich DNA binding and Okihiro syndrome”.
Where a chain is given by its changes, count along the chain named.

Key:
Assay in all cases: HT-SELEX; high values mean tight binding
Settings in all cases: protein: recombinant; vector His6-GST; dsDNA, one strand shown
[1] = molecular target: T1, SALL4 ZFC4 WT (HT-SELEX) (Mus musculus, UniProt Q8BX22 870-940)
T1 sequence: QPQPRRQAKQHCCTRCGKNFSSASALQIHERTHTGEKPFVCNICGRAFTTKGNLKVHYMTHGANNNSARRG
Outline: (§1)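 Each canonical k-mer's binding signal is its read fraction expressed as fold change over the initial random library. Reads came from MiSeq sequencing, scanned for 6-mers, after up to 6 triplicate cycles in which purified recombinant mouse SALL4 zinc finger cluster 4 (residues 870–940, 1 µg) bound library DNA (1.5 µg first cycle, 200 ng later) in 100 µl of 10 mM Tris–HCl pH 7.5, 50 mM NaCl, poly(dI-dC), DTT for 10 min at room temperature. Complexes were then Ni2+ bead-captured, washed, PCR-amplified and reselected.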

[2] = molecular target: T2, SALL4 ZFC4 R900W (HT-SELEX) (Mus musculus, UniProt Q8BX22 870-940, R900W)
T2 sequence: T1 sequence with R31W
Outline: as §1

[3] = molecular target: T3, SALL4 ZFC4 G921D (HT-SELEX) (Mus musculus, UniProt Q8BX22 870-940, G921D)
T3 sequence: T1 sequence with G52D
Outline: as §1

ATAACA
binding signal [1]: 2.52 ± 0.194 fold-change vs cycle 0 | binding signal [2]: 2.06 ± 0.122 fold-change vs cycle 0 | binding signal [3]: 1.83 ± 0.192 fold-change vs cycle 0

GCAGTA
binding signal [1]: 0.609 ± 0.0122 fold-change vs cycle 0 | binding signal [2]: 0.693 ± 0.0275 fold-change vs cycle 0 | binding signal [3]: 0.766 ± 0.032 fold-change vs cycle 0

GGTTGA
binding signal [1]: 0.753 ± 0.0201 fold-change vs cycle 0 | binding signal [2]: 0.876 ± 0.0229 fold-change vs cycle 0 | binding signal [3]: 0.9303 ± 0.00634 fold-change vs cycle 0

AGAATC
binding signal [1]: 1.3 ± 0.1 fold-change vs cycle 0 | binding signal [2]: 1.47 ± 0.0816 fold-change vs cycle 0 | binding signal [3]: 1.41 ± 0.128 fold-change vs cycle 0

CCGATC
binding signal [1]: 0.399 ± 0.0279 fold-change vs cycle 0 | binding signal [2]: 0.473 ± 0.0177 fold-change vs cycle 0 | binding signal [3]: 0.64 ± 0.0658 fold-change vs cycle 0

AGTCTA
binding signal [1]: 1.25 ± 0.0412 fold-change vs cycle 0 | binding signal [2]: 1.41 ± 0.0887 fold-change vs cycle 0 | binding signal [3]: 1.37 ± 0.0788 fold-change vs cycle 0

ACTCCT
binding signal [1]: 1.01 ± 0.0205 fold-change vs cycle 0 | binding signal [2]: 1.15 ± 0.052 fold-change vs cycle 0 | binding signal [3]: 1.144 ± 0.00693 fold-change vs cycle 0

GTACAA
binding signal [1]: 1.14 ± 0.0399 fold-change vs cycle 0 | binding signal [2]: 1.26 ± 0.0443 fold-change vs cycle 0 | binding signal [3]: 1.22 ± 0.0489 fold-change vs cycle 0

TGTTAA
binding signal [1]: 1.94 ± 0.0917 fold-change vs cycle 0 | binding signal [2]: 2 ± 0.113 fold-change vs cycle 0 | binding signal [3]: 1.77 ± 0.143 fold-change vs cycle 0

CGTGGA
binding signal [1]: 0.351 ± 0.0215 fold-change vs cycle 0 | binding signal [2]: 0.435 ± 0.0211 fold-change vs cycle 0 | binding signal [3]: 0.54 ± 0.0631 fold-change vs cycle 0

AGGAGA
binding signal [1]: 0.932 ± 0.027 fold-change vs cycle 0 | binding signal [2]: 1.09 ± 0.059 fold-change vs cycle 0 | binding signal [3]: 1.06 ± 0.044 fold-change vs cycle 0

AAGGCA
binding signal [1]: 0.566 ± 0.0136 fold-change vs cycle 0 | binding signal [2]: 0.683 ± 0.00728 fold-change vs cycle 0 | binding signal [3]: 0.777 ± 0.0437 fold-change vs cycle 0

ATTTGA
binding signal [1]: 1.85 ± 0.0312 fold-change vs cycle 0 | binding signal [2]: 1.79 ± 0.0613 fold-change vs cycle 0 | binding signal [3]: 1.65 ± 0.0905 fold-change vs cycle 0

AGCATC
binding signal [1]: 0.703 ± 0.0384 fold-change vs cycle 0 | binding signal [2]: 0.804 ± 0.0378 fold-change vs cycle 0 | binding signal [3]: 0.887 ± 0.0448 fold-change vs cycle 0

CAGATG
binding signal [1]: 0.794 ± 0.0267 fold-change vs cycle 0 | binding signal [2]: 0.922 ± 0.0206 fold-change vs cycle 0 | binding signal [3]: 0.959 ± 0.0159 fold-change vs cycle 0

GAATTC
binding signal [1]: 1.29 ± 0.0387 fold-change vs cycle 0 | binding signal [2]: 1.38 ± 0.0509 fold-change vs cycle 0 | binding signal [3]: 1.33 ± 0.0652 fold-change vs cycle 0

CGTTCC
binding signal [1]: 0.389 ± 0.0208 fold-change vs cycle 0 | binding signal [2]: 0.468 ± 0.0134 fold-change vs cycle 0 | binding signal [3]: 0.546 ± 0.0299 fold-change vs cycle 0

TGCACA
binding signal [1]: 0.529 ± 0.0293 fold-change vs cycle 0 | binding signal [2]: 0.586 ± 0.0273 fold-change vs cycle 0 | binding signal [3]: 0.698 ± 0.0457 fold-change vs cycle 0

CGATAG
binding signal [1]: 0.68 ± 0.0214 fold-change vs cycle 0 | binding signal [2]: 0.774 ± 0.0246 fold-change vs cycle 0 | binding signal [3]: 0.851 ± 0.0176 fold-change vs cycle 0

GCTAGA
binding signal [1]: 0.636 ± 0.0274 fold-change vs cycle 0 | binding signal [2]: 0.746 ± 0.0225 fold-change vs cycle 0 | binding signal [3]: 0.8072 ± 0.00258 fold-change vs cycle 0

AATTCG
binding signal [1]: 0.945 ± 0.024 fold-change vs cycle 0 | binding signal [2]: 1.008 ± 0.0043 fold-change vs cycle 0 | binding signal [3]: 1.07 ± 0.0346 fold-change vs cycle 0

CGAACA
binding signal [1]: 0.588 ± 0.0204 fold-change vs cycle 0 | binding signal [2]: 0.694 ± 0.0214 fold-change vs cycle 0 | binding signal [3]: 0.787 ± 0.0244 fold-change vs cycle 0

GTCCCA
binding signal [1]: 0.392 ± 0.0166 fold-change vs cycle 0 | binding signal [2]: 0.464 ± 0.0186 fold-change vs cycle 0 | binding signal [3]: 0.563 ± 0.0717 fold-change vs cycle 0

CGCTTA
binding signal [1]: 0.535 ± 0.019 fold-change vs cycle 0 | binding signal [2]: 0.58 ± 0.0258 fold-change vs cycle 0 | binding signal [3]: 0.684 ± 0.061 fold-change vs cycle 0

CCCATC
binding signal [1]: 0.471 ± 0.0121 fold-change vs cycle 0 | binding signal [2]: 0.54 ± 0.0172 fold-change vs cycle 0 | binding signal [3]: 0.613 ± 0.034 fold-change vs cycle 0

CCATGA
binding signal [1]: 0.874 ± 0.0255 fold-change vs cycle 0 | binding signal [2]: 0.938 ± 0.011 fold-change vs cycle 0 | binding signal [3]: 1.01 ± 0.0502 fold-change vs cycle 0

ACTCTC
binding signal [1]: 0.904 ± 0.0319 fold-change vs cycle 0 | binding signal [2]: 1.05 ± 0.0292 fold-change vs cycle 0 | binding signal [3]: 1.07 ± 0.0307 fold-change vs cycle 0

ATCACC
binding signal [1]: 0.917 ± 0.0379 fold-change vs cycle 0 | binding signal [2]: 0.988 ± 0.0223 fold-change vs cycle 0 | binding signal [3]: 1.06 ± 0.0273 fold-change vs cycle 0

TACGAA
binding signal [1]: 1.17 ± 0.0583 fold-change vs cycle 0 | binding signal [2]: 1.27 ± 0.067 fold-change vs cycle 0 | binding signal [3]: 1.22 ± 0.0855 fold-change vs cycle 0

GCATCC
binding signal [1]: 0.382 ± 0.0508 fold-change vs cycle 0 | binding signal [2]: 0.43 ± 0.0105 fold-change vs cycle 0 | binding signal [3]: 0.551 ± 0.0913 fold-change vs cycle 0

CTTCCC
binding signal [1]: 0.499 ± 0.032 fold-change vs cycle 0 | binding signal [2]: 0.599 ± 0.0427 fold-change vs cycle 0 | binding signal [3]: 0.656 ± 0.0665 fold-change vs cycle 0

GAAGGA
binding signal [1]: 0.959 ± 0.0373 fold-change vs cycle 0 | binding signal [2]: 1.11 ± 0.0789 fold-change vs cycle 0 | binding signal [3]: 1.08 ± 0.0796 fold-change vs cycle 0

GGATCA
binding signal [1]: 0.841 ± 0.0365 fold-change vs cycle 0 | binding signal [2]: 0.972 ± 0.0131 fold-change vs cycle 0 | binding signal [3]: 1.03 ± 0.0289 fold-change vs cycle 0

CACCCA
binding signal [1]: 0.431 ± 0.034 fold-change vs cycle 0 | binding signal [2]: 0.488 ± 0.0313 fold-change vs cycle 0 | binding signal [3]: 0.59 ± 0.0722 fold-change vs cycle 0

GATTGA
binding signal [1]: 1.34 ± 0.0367 fold-change vs cycle 0 | binding signal [2]: 1.46 ± 0.0217 fold-change vs cycle 0 | binding signal [3]: 1.43 ± 0.0387 fold-change vs cycle 0

ATACAC
binding signal [1]: 1.31 ± 0.0559 fold-change vs cycle 0 | binding signal [2]: 1.36 ± 0.0547 fold-change vs cycle 0 | binding signal [3]: 1.35 ± 0.0583 fold-change vs cycle 0

GATTAA
binding signal [1]: 2.07 ± 0.127 fold-change vs cycle 0 | binding signal [2]: 1.99 ± 0.123 fold-change vs cycle 0 | binding signal [3]: 1.77 ± 0.188 fold-change vs cycle 0

GGAACA
binding signal [1]: 0.762 ± 0.0355 fold-change vs cycle 0 | binding signal [2]: 0.882 ± 0.0371 fold-change vs cycle 0 | binding signal [3]: 0.956 ± 0.0475 fold-change vs cycle 0

ATGATC
binding signal [1]: 1.37 ± 0.0972 fold-change vs cycle 0 | binding signal [2]: 1.46 ± 0.0896 fold-change vs cycle 0 | binding signal [3]: 1.48 ± 0.0835 fold-change vs cycle 0

ACATCA
binding signal [1]: 1.32 ± 0.0619 fold-change vs cycle 0 | binding signal [2]: 1.42 ± 0.0539 fold-change vs cycle 0 | binding signal [3]: 1.37 ± 0.0921 fold-change vs cycle 0

CGTATA
binding signal [1]: 1.19 ± 0.0262 fold-change vs cycle 0 | binding signal [2]: 1.2 ± 0.0145 fold-change vs cycle 0 | binding signal [3]: 1.18 ± 0.0335 fold-change vs cycle 0

ACTTTC
binding signal [1]: 1.28 ± 0.0405 fold-change vs cycle 0 | binding signal [2]: 1.42 ± 0.0806 fold-change vs cycle 0 | binding signal [3]: 1.37 ± 0.0709 fold-change vs cycle 0
